Drawing on PubChem BioAssay (NCATS), this text covers Potency and activity change, negative = inhibition for 40 molecules.

Inconclusive results are not listed. Active and inactive are the calls of the source. The call rests on the fitted dose curve; in most records, active means well fitted inhibition curve with a large enough effect; inconclusive means small, poorly fitted or top-dose-only effect; inactive means no such curve, though single readings can be large or run the other way.
On the % scale 0 is the no-effect control and ±100 the full control effect; potency means the concentration at half of the fitted maximal effect.

For this test, the target named is Cytochrome P450 2C9 (Homo sapiens) (UniProt P11712). The test is described as follows: qHTS Assay for Inhibitors and Substrates of Cytochrome P450 2C9 (AID 883). Further: nearly all actives have a fitted effect of over 60% in size. The settings on record: recombinant CYP2C9, luciferin-H luminescence, 60 min; series mostly up to 57.1 µM. As for the experimental part: NIH Molecular Libraries Screening Centers Network [MLSCN] NIH Chemical Genomics Center [NCGC] MLSCN Grant: None NCGC Assay Overview: The P450 gene superfamily is involved in the metabolism and clearance of xenobiotics. This assay used human CYP2C9 to measure the hydroxylation of deoxyluciferin (Luciferin-H; P450 Glo-Buffer) to luciferin. The luciferin is then measured by luminescence after the addition of a luciferase detection reagent. Luciferin-H concentration in the assay was equal to its Michaelis constant KM for CYP2C9. Inhibitors and some substrates limit the production of luciferin, and decrease measured luminescence.
Chain of Cytochrome P450 2C9 (Homo sapiens) (P11712 whole entry, looked up): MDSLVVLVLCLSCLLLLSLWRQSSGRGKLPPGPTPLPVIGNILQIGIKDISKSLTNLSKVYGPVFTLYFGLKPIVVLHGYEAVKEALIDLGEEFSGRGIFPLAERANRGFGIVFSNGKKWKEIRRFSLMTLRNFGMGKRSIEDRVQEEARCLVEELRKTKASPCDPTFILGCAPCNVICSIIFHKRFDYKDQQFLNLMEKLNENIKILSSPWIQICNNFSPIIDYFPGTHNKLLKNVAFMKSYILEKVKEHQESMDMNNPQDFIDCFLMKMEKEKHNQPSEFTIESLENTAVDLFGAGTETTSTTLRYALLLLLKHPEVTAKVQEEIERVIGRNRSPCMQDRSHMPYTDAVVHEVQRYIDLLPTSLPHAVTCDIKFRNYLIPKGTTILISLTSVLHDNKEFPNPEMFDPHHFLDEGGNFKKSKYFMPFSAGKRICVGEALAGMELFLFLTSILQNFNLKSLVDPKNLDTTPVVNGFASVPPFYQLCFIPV
NCGC Assay Protocol Summary: Two uL of enzyme and substrate mix (final concentrations: 10nM CYP2C9, 100uM Luciferin-H, 25mM KPO4) were dispensed into a white, solid bottom 1536-well microtiter plate. 23nL of compound was transferred by a pin tool. The plate was incubated at 37C for 10 min. Two uL of an NADPH regeneration solution (Promega supplied reagent) was dispensed and the reaction was allowed to continue for 60 min at 37C. Then the reaction was stopped by reconstituted P450 Glo-Buffer. After another 20 min of incubation the plate was read on the ViewLux (Perkin Elmer) at 60 sec exposure and 2x2 binning. This protocol was carried out with Promega-Glo reagents and further information can be found at http://www.promega.com/tbs/tb325/tb325.pdf. Data were normalized to the to AC100 inhibition (57uM sulphaphenazole). Keywords: P450, CYP2C9, Luciferase, MLSMR, MLSCN, NIH Roadmap, qHTS, NCGC
Background: In qHTS, concentration-response curves come from the screen itself.
For the molecule `COc1ccc2[nH]cc(CCNc3ncncc3-c3ccc(C(=O)N(C)C)cc3)c2c1`, the Potency was 0.398 µM (active). Turning to `COc1cc2c3cc1Oc1c(OC)c(OC)cc4c1[C@@H](Cc1ccc(O)c(c1)Oc1ccc(cc1)C[C@@H]3N(C)CC2)N(C)CC4`, the Potency entry is “inactive”. For the molecule `N#Cc1cccc(NC(=O)N2CC[C@@]3(CCCN(C(=O)c4cc(C(F)(F)F)cc(C(F)(F)F)c4)C3)C2)c1`, the Potency entry is “inactive”.

With `COc1cccc(-c2cncnc2NCc2cccs2)c1`, the Potency is 0.398 µM (active).

On to `N#CCCn1c(=O)c(-c2ccc(Cl)cc2)nc2cnc(Oc3cccc(Cl)c3)nc21`, for which the Potency entry is “inactive”. On to `Cc1ccccc1[C@@H](OCCN(C)C)c1ccccc1`, for which the Potency result is “inactive”. Consider `CNc1nc(-c2ccc(N(C)C)cc2)nc2ccccc12`, for which the activity change, negative = inhibition was 108% [at 2.29 µM] (inactive). For `N#CCCn1c(=O)cnc2cnc(N3CCNCC3)nc21`, the Potency entry was “inactive”. Regarding `O=C(c1cc(C(F)(F)F)cc(C(F)(F)F)c1)N1CCC2(CC1)CN(c1ncccn1)C2`, the Potency result is “inactive”. The same measure, in the same setting: the result for `COCCn1c(=O)c(-c2ccc(OC)cc2)nc2cnc(Oc3cccc(Cl)c3)nc21` reads 0.631 µM (active); that for `Cc1noc(C)c1C(=O)N1CCC[C@@]2(CCN(Cc3ccc(C#N)cc3)C2)C1`, “inactive”. Consider `Cc1cccc(CNc2ccnc(-c3ccccc3CN(C)C)n2)c1`, for which the activity change, negative = inhibition was 13.9% [at 2.29 µM] (inactive).

As for `COc1ccccc1CNc1cc(-c2cccc(NS(C)(=O)=O)c2)ncn1`, the activity change, negative = inhibition is 33% [at 2.29 µM] (inactive). Turning to `C[C@@]12CC[C@@H]3c4ccc(O)cc4CC[C@H]3[C@H]1CC[C@H]2O`, the Potency result is “inactive”. Consider `FC(F)(F)c1cc(CN2CC[C@@]3(CCCNC3)C2)cc(C(F)(F)F)c1`, for which the Potency entry is “inactive”. On to `O=C(c1cccc(F)c1)N1CCC2(CCCN(C(c3ccccc3)c3ccccc3)C2)CC1`, for which the Potency is 3.16 µM (active).

Regarding `O=C(c1cc(C(F)(F)F)cc(C(F)(F)F)c1)N1CCC2(CC1)CCN(c1ncccn1)CC2`, the Potency result is “inactive”. Consider `C[C@@]12CCC(=O)C=C1CC[C@H]1[C@H]3CC[C@](O)(C(=O)CO)[C@]3(C)CC(=O)[C@@H]12`, for which the Potency result is “inactive”.

In the case of `COCCn1c(=O)c(-c2cc(F)cc(F)c2)nc2cnc(Oc3cccc(Cl)c3)nc21`, the Potency was 3.98 µM (active). On the same count and under the same terms, the result for `COc1ccc(NC(=O)N2CC[C@@]3(CCCN(C(=O)c4c(C)noc4C)C3)C2)cc1` reads “inactive”; that for `CCN1CCC[C@@H]1CNC(=O)c1cc(S(N)(=O)=O)ccc1OC`, “inactive”; that for `COc1ncc2nc(C)c(=O)n(CCC#N)c2n1`, “inactive”. As for `COc1cccc(Cn2c(=O)c(-c3cc(F)cc(F)c3)nc3cnc(N4CCNCC4)nc32)c1`, the Potency is 7.94 µM (active). `CN(C)c1nc(-c2ccccc2C(F)(F)F)nc2ccccc12`: the activity change, negative = inhibition was 37.2% [at 2.29 µM] (inactive). As to `Cc1cnc(CNc2ncnc3ccc(-c4ccccc4CN(C)C)cc23)cn1`, the activity change, negative = inhibition is 39% [at 2.29 µM] (inactive). As for `O=C(c1ccco1)N1CCC[C@@]2(CCN(c3cccc(-c4ccccc4)c3)C2)C1`, the Potency is 5.01 µM (active). Regarding `CNc1nc(-c2c(C)noc2C)nc2ccccc12`, the activity change, negative = inhibition is 37.6% [at 2.29 µM] (inactive). For `CS(=O)(=O)Nc1cccc(-c2cncnc2NCc2ccccc2)c1`, the Potency is 0.398 µM (active).

Turning to `CN(C)c1ncc2nc(-c3cc(F)cc(F)c3)c(=O)n(Cc3ccc(F)cc3)c2n1`, the Potency result was “inactive”.

Consider `C[C@@H](C[N+](C)(C)C)OC(N)=O`, for which the Potency result was “inactive”. For `CN(C)C(=O)c1ccc(-c2nc(N(C)C)c3ccccc3n2)cc1`, the activity change, negative = inhibition was 29.4% [at 2.29 µM] (inactive). For `C[C@@]12CCC(=O)C=C1CC[C@@H]1[C@@H]2[C@H](O)C[C@]2(C)[C@@H]1CC[C@]2(O)C(=O)CO`, the Potency entry is “inactive”.

For the molecule `COc1cc(=O)n(C)c2c(OC[C@@H](O)C(C)(C)O)cccc12`, the Potency result is “inactive”. For `O=c1c(-c2ccc(Cl)cc2)nc2cnc(N3CCOCC3)nc2n1Cc1ccc(F)cc1`, the Potency result is “inactive”. As for `COc1cccc(Cn2c(=O)cnc3cnc(Oc4cccc(Cl)c4)nc32)c1`, the Potency was 3.98 µM (active). Take `CS(=O)(=O)Nc1cccc(-c2cc(Nc3ccccc3)ncn2)c1`: the activity change, negative = inhibition was 56.3% [at 2.29 µM] (inactive). In the case of `CN(C)c1ccc(-c2nc(N(C)C)c3ccccc3n2)cc1`, the activity change, negative = inhibition is 118% [at 2.29 µM] (inactive). On the same count and under the same terms, the result for `Cc1cccc(CNc2cc(-c3cccc(NS(C)(=O)=O)c3)ncn2)c1` reads 33.9% [at 2.29 µM] (inactive). For `COc1ccccc1CCn1c(=O)c(-c2ccc(Cl)cc2)nc2cncnc21`, the Potency was 3.98 µM (active). Consider `COc1ccc2[nH]cc(CCNc3ncnc4ccc(-c5ccc(C(=O)N(C)C)cc5)cc34)c2c1`, for which the Potency is 0.251 µM (active).
